# Screening data as filed in PubChem.
# TSG101-PTAP inh = qHTS Assay for Iinhibitors of HIV-1 Budding by Blocking the Interaction of PTAP/TSG101 | Fluorescence polarization, FITC-PTAP peptide / Tsg101 binding | Potency, µM (highest dose often 115 µM), for inactives: at the top dose activity change, negative = inhibition, most hits filed as inhibitors | 340,000 tested, under 10 active | AID 493005, 2010; active = well fitted inhibition curve with a large enough effect in the main read-out, with a control signal flat, not every such curve was filed as active; inconclusive = small, poorly fitted or top-dose-only effect, or effect the other way, or a change in a side signal; inactive = no such curve, though single readings can be large or run the other way; note: potency is the fitted concentration of half-maximal effect; % of control where 0% means no effect
#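 Tsg101 binding domain (10 uM final) was mixed with compound and a FITC-labeled PTAP peptide (50 nM final) in HEPES pH 7.5 buffer with NaCl, Tween 20, EDTA and TCEP; fluorescence polarization was read after 20 min at r.t.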
# DRD3 antagonist = qHTS of D3 Dopamine Receptor Antagonist: qHTS. 2.5% of 360,000 active. D3R cells, DiscoveRx beta-arrestin luminescence, antagonist mode; hits give low values. max response, negative = inhibition, %; in the data active = max response below about -50%; inconclusive = no clear call, values can overlap the other calls; note: % is set by controls: 0 for no effect and ±100 for the full control effect
# Target sequence (P35462 whole entry, looked up): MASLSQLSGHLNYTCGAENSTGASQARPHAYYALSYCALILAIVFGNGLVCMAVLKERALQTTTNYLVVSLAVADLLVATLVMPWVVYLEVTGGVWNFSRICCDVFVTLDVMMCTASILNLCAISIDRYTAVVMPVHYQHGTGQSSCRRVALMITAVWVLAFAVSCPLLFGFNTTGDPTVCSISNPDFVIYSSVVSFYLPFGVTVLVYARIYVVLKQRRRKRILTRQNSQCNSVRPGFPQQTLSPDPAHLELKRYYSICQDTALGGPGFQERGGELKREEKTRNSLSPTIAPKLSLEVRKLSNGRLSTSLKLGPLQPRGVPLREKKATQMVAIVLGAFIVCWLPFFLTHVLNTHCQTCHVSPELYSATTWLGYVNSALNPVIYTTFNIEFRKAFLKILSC
#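 Cells plated overnight at 1500 cells/well, then exposed to library compounds with dopamine controls for 90 minutes at 37 degrees C. DiscoveRx reagent added for 30–60 minutes at room temperature; luminescence read, quantitative HTS format.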
# Rango release inh = qHTS Assay for Inhibitors of RanGTP induced Rango (Ran-regulated importin-beta cargo) - Importin beta complex dissociation; Potency, µM (titrated, usually from 46.1 µM), for inactives: top-dose activity change, negative = inhibition; 0.071% of 340,000 active; Snurportin-1 (Homo sapiens) + GTP-binding nuclear protein Ran (Homo sapiens) + Importin …; AID 540253, 2011; Biochemical FRET Rango-importin beta, RanGTP-induced dissociation; note: potency is the fitted concentration of half-maximal effect; % of control where 0% means no effect; nearly all actives have a fitted effect of over 45% in size
#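 Recombinant Rango FRET biosensor (EYFP–snurportin 1 IBB–cerulean CFP10) at 0.1 uM premixed with 0.25 uM importin beta in PBS, 1 mM DTT, 0.02% Tween-20, 0.1% BSA. Compound added 5 min; RanGTP-RCC1 (0.6 uM Ran, 2 mM GTP, 0.2 uM RCC1) then triggers release, read at 45 min.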
# Rango-impB inh = qHTS Assay for Inhibitors of Rango (Ran-regulated importin-beta cargo) - Importin beta complex formation | AID 540263, 2011 | Potency, µM (series often up to 92.2 µM), inactives show top-dose inhibition of complex formation | Importin subunit beta-1 (Homo sapiens), Q14974 | Rango CFP/YFP FRET sensor + importin beta, 45 min | 0.031% of 340,000 active;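 note: potency is the fitted concentration of half-maximal effect; 0% = DMSO wells and 100% = buffer wells lacking importin beta; nearly all actives have a fitted effect of over 15% in size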
#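 FRET biosensor Rango (snurportin 1 IBB between N-terminal EYFP and C-terminal Cerulean), 50 nM in PBS/1 mM DTT/0.02% Tween-20/0.1% BSA, preincubated 5 min RT with compound; 0.125 microM importin beta added, 45 min RT, CFP/YFP FRET ratio read.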
# Mm-Cpn inhibitor = Inhibitors of TCP-1 ring complex (TRiC) of Methanococcus maripaludis (MmCpn): qHTS. purified Mm-Cpn ATPase, ADP Transcreener TR-FRET. Potency, µM (highest dose often 76.9 µM), inactives show at the top dose activity, negative = inhibition, hits mostly inhibitors. AID 504842, 2011. 0.031% of 330,000 active; active = well fitted inhibition curve with a large enough effect; inconclusive = small, poorly fitted or top-dose-only effect; note: potency is the fitted concentration of half-maximal effect; % is set by controls: 0 for no effect and ±100 for the full control effect; nearly all actives have a fitted effect of over 80% in size
#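 Reaction buffer contained 30 mM Tris pH 7.4, 100 mM KCl, 5 mM MgCl2 and 1 mM DTT. Mm-CPN (25 nM final) hydrolysed 10 uM ATP over 30 min at 37°C; ADP was read by HTRF.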
# DRD3 agonist = qHTS of D3 Dopamine Receptor Agonist: qHTS; D(3) dopamine receptor (Homo sapiens), P35462; D3R DiscoveRx beta-arrestin cells, luminescence, 90 min; max activation, %; 0.58% of 410,000 active; in the data active = max activation above about 30%; note: 0% is about no effect
#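 Agonist mode: compounds and dopamine controls were applied to plated cells for 90 min at 37 degrees C after an overnight attachment at 1500 cells/well. Luminescent read-out followed 30 - 60 minutes at room temperature with DiscoveRx detection reagent.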
# Active calls of the source: *; ? = inconclusive; . = not tested or not shown. A selection: hits, their analogues and other compounds. The true share with any hit is near 2.9%. Unless noted, calls come from the whole dose curve.
SMILES,TSG101-PTAP inh,DRD3 antagonist,Rango release inh,Rango-impB inh,Mm-Cpn inhibitor,DRD3 agonist
CN(C(=O)c1ccco1)C1(c2ccccc2Cl)CCCCC1=O (stereo unspecified),-5.7%,-52.6*,-16.8%,?,0.1%,-11.7
CC1=CC2/C=C(\C)CCC(O)C(O)/C=C/C(=O)C23C(=O)NC(CC(C)C)C3C1C (stereo unspecified),-2.0%,-73.9*,-9.7%,-2.2%,.,-12.5
COc1ccc(CC(=O)N2CCN(C)CC2)cc1OC,-6.6%,-71.1*,1.5%,-1.6%,0.3%,-3.1
O=c1[nH]c2ccccc2n1C1CCN(Cc2ccc(-c3nc4ccccc4nc3-c3ccccc3)cc2)CC1,.,-92.3*,.,.,.,-16.0
OC(CN1CC=C(c2ccccc2)CC1)c1ccccc1 (stereo unspecified),0.4%,-21.0,-22.5%,-0.7%,0.4%,21.1
O=C(COc1ccccc1)N1CCN(CC2CC=CCC2)CC1 (stereo unspecified),-2.5%,-56.6*,-1.8%,9.8%,-5.5%,-14.0
Cc1ccc2nc(-c3ccc(CN4CCC(n5c(=O)[nH]c6ccccc65)CC4)cc3)c(-c3ccccc3)nc2c1,.,-27.6,.,.,.,-12.9
CCOc1ccccc1N=Cc1c(O)n(C)c(=O)n(C)c1=O,-0.8%,34.2,?,-0.7%,-0.2%,-1.6
O=C(O)c1ccccc1SCC(=O)N1c2ccccc2Sc2ccccc21,-2.0%,4.3,?,-4.6%,1.5%,1.9
CC(=O)NC1CCSC1=O (stereo unspecified),.,.,.,.,.,5.6
O=c1[nH]c2ccccc2n1C1CCN(C(CCc2ccccc2)c2nnnn2-c2ccc3c(c2)OCCO3)CC1 (stereo unspecified),.,97.7,.,.,.,35.6*
COc1cc(OC)c(OC)cc1CN1CCN(C(=O)COc2ccc3ccccc3c2)CC1,0.7%,0.0,0.2%,-0.4%,1.5%,-19.9
Cc1ccc2nc(N3CCC(C(=O)N4CCC5(CC4)OCCO5)CC3)sc2c1,-2.8%,-51.0*,-8.3%,0.1%,0.4%,5.0
CCN1/C(=C\C=C\C2=[N+](CC)c3ccccc3C2(C)C)C(C)(C)c2ccccc21,?,-96.2*,-19.5%,?,-1.6%,-12.0
[S]=[Sb](=[S])[S][Sb](=[S])=[S],.,.,.,.,.,5.3
Cc1cc(Cl)ccc1OCC(=O)O,0.7%,-110.1*,3.5%,-3.1%,-2.2%,-87.5
CC[N+](C)(CC)CCOC(=O)C(O)(c1ccccc1)c1ccccc1,.,.,.,.,.,0.6
CC(C)CS(=O)(=O)C1=NN2C(=N)/C(=C\c3ccc(OC(=O)c4ccco4)cc3)C(=O)N=C2S1,-0.5%,25.6,25.9µM*,?,0.2%,-6.7
Cc1[nH]c2ccc(OC(F)(F)F)cc2c1CCNCc1ccc(Cl)cc1,-3.0%,-25.2,0.4%,-0.7%,1.9%,-1.8
CCOP(=O)(OCC)OCC,-2.4%,-110.1*,-0.7%,7.8%,-1.9%,-89.9
OC(COCc1ccc(Cl)cc1)CN1CC=C(c2ccccc2)CC1 (stereo unspecified),-8.2%,?,1.8%,-0.6%,-2.0%,33.7*
C1=C(c2c[nH]c3ccccc23)CCN(Cc2ccccc2)C1,0.0%,-101.1*,-9.8%,?,-2.0%,-20.6
CCCN(CCC)C1CCc2cccc(O)c2C1 (stereo unspecified),-5.6%,-12.7,0.5%,-0.7%,.,6.0
Clc1ccc2[nH]c3c(c2c1)CCNC3,-2.9%,-70.4*,23.0%,-2.7%,0.6%,-17.0
